# Source: PubChem BioAssay (NCI)
# This is part of a sample that, as a whole, favours compounds with a hit. Of some 83,000 tested, about 20% had one in any assay.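 Cell lines were cultured in 96-well plates, exposed to a single compound concentration, and assessed for percent growth 48 hours later.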 Values without a mark were called inactive. The source made the active and inactive calls. How the source made its calls: active means growth percent below 10; inactive means the rest.
# Legend:
# Assay in all cases: NCI-60 one-dose screen, 48 h (100 = growth as untreated, 0 = no growth, -100 = all killed)
# [1] = tested on: NCI-H23 lung; details: 10 µM unless noted
# [2] = tested on: NCI-H460 lung; details: 10 µM unless noted
# [3] = tested on: HOP-92 NSCLC; details: 10 µM unless noted
# [4] = tested on: NCI-H522 lung; details: 10 µM
# [5] = tested on: A549/ATCC NSCLC; details: 10 µM unless noted
# [6] = tested on: 786-0 renal; details: 10 µM unless noted
# [7] = tested on: HOP-62 NSCLC; details: 10 µM unless noted
# [8] = tested on: COLO 205 colon; details: 10 µM unless noted
# [9] = tested on: NCI-H226 lung; details: 10 µM
# [10] = tested on: NCI-H322M lung; details: 10 µM unless noted
Structure (SMILES),growth [1],growth [2],growth [3],growth [4],growth [5],growth [6],growth [7],growth [8],growth [9],growth [10]
O=C(CCc1nnc2sc(/C=C\c3ccccc3)nn12)c1nc2ccccc2[nH]1,73.4%,96.7%,52.9%,95.1%,97.5%,89.7%,,,,
O=C(CCc1nnc2sc(-c3ccccc3)nn12)c1nc2ccccc2[nH]1,79.7%,99.8%,49.1%,91.2%,99.3%,103%,100%,114%,,
Cn1c(=O)c2c(-c3ccccc3F)n(-c3ccc4c(c3)OCO4)cc2n(C)c1=O,95.2%,99.4%,,91.5%,,102%,102%,106%,,
Cc1cc(O)cc2c1[C@H]1CC[C@]3(C)[C@@H](O)CC[C@H]3[C@@H]1C=C2,90.5%,104%,105%,43.2%,,99.5%,74.5%,108%,,
FCOC(C(F)(F)F)C(F)(F)F,,111%,120%,96.6%,99.1%,97.7%,114%,,106%,97.5%
Cn1cc(C(=O)NCCC(=N)N)cc1NC(=O)CN=C(N)N,,107%,89.5%,87.5%,99.2%,85.4%,85.9%,,90.7%,106%
COc1ccc(C(=O)COc2cccc(/C=C3\CSc4ccc(C)cc4C3=O)c2)cc1,,104%,98.5%,45.8%,96%,100%,104%,,77.7%,104%
Oc1cccc(Nc2nc(-c3ccccn3)cs2)c1,107%,,89%,,,102%,98%,103%,,
COc1cc2cc(Oc3ccc(NC(=O)Nc4ccc(Cl)c(C(F)(F)F)c4)cc3)c(C)nc2cc1OCCN1CCCCC1,-80.4% (active),-82% (active),37.4%,,-54.4% (active),-89.3% (active),85.6%,-81.4% (active),,
c1ccc2cc(Cn3c(-c4ccc5ccccc5c4)[n+](Cc4ccc5ccccc5c4)c4ccccc43)ccc2c1,-56.2% (active),-81.7% (active),-60.3% (active),,-65.3% (active),-95.1% (active),-66.8% (active),-69.5% (active),,
O=C1CC(c2ccsc2)c2snc(-c3ccc(Cl)cc3)c2N1 (centres undefined),35.9%,10.6%,51.1%,,35.1%,39.6%,37.2%,,,
CN(C)c1ccc(/C=C(\C#N)c2cc3ccccc3n2C)cc1,34.6%,5.38% (active),72.5%,,,38.6%,62.1%,-17.2% (active),,
O=c1[nH]c(-c2ccccn2)nc2sc3c(c12)CCCCCC3,48.7%,15.9%,-2.86% (active),,23.2%,46.1%,43%,33%,,
COc1ccc(-c2csc3c2-n2cccc2C3=O)cc1O,11.7%,1.57% (active),,-22.5% (active),11.9%,1.66% (active),31.3%,72.3%,,
Cc1nc2cc(Nc3nc(Nc4ccc(F)cc4)nc(-c4ccc(Cl)cc4)n3)ccc2n1Cc1ccccc1,,71.1%,35.1%,82.8%,57.4%,91%,80.6%,61.8%,86.5%,94%
C=CC(=O)N1CC2(CC(n3nc(-c4ccc(Oc5ccccc5)cc4)c4c(N)ncnc43)C2)C1,,40.5%,20%,,39.2%,35.5%,35.7%,,15.8%,31.1%
CN1CCn2c(c(Sc3ccc(C(=O)NO)cc3)c3ccccc32)C1=O,,20.4%,,-97.3% (active),62%,39.8%,21.3%,1.64% (active),-8.32% (active),53%
N#Cc1c(O)c2c(c(O)c1C#N)C(=O)c1ccccc1C2=O,,22.7%,88.5%,-5.65% (active),27.3%,90.9%,59.8%,-4.03% (active),87.8%,38.4%
COc1ccc2c(c1)c(=O)oc1c(C)c(OCC(C)=O)ccc12,,103%,,89.7%,85.1%,101%,118%,,104%,105%
COc1ccc(-c2nc3sccn3c2/C=C/C(=O)c2cc(OC)c(OC)c(OC)c2)cc1OC,,6.91% (active),0.346% (active),15.3%,54.4%,27.7%,36.9%,29.6%,64.9%,57.9%
CC1=C(C/C=C(\C)CCC[C@H](C)CCC[C@H](C)CCCC(C)C)C(=O)c2ccccc2C1=O,,114%,111%,107%,103%,103%,115%,110%,110%,103%
COc1cc(C(=O)/C=C/c2c(-c3cccs3)nc3sccn23)cc(OC)c1OC,,-27.9% (active),-5.38% (active),-13% (active),-3.26% (active),-13.9% (active),0.498% (active),-49.7% (active),26.2%,8.06% (active)
COC(=O)c1cc(-c2ccc(C)cc2)n(C(=O)CSc2nc3sc(C(N)=O)c(C)c3c(=O)n2Cc2ccccc2)n1,,103%,92.5%,95%,107%,102%,98.6%,,103%,129%
CCC(C)[C@H]1O[C@]2(CC[C@@H]1C)C[C@@H]1C[C@@H](C/C=C(\C)[C@@H](OC3C[C@H](OC)C(O[C@H]4C[C@H](OC)[C@@H](O)[C@H](C)O4)[C@H](C)O3)[C@@H](C)/C=C/C=C3\CO[C@@H]4[C@H](O)C(C)=C[C@@H](C(=O)O1)[C@]34O)O2 (some centres undefined),,3.02% (active),-6.11% (active),17.2%,,-79.7% (active),29.5%,-41.6% (active),6.79% (active),52.7%
